Shown are actives, neighbours in structure and some others; about 1.3% of the full set was active somewhere.
RE007 growth inh – less growth of the S. pombe RE007 Vpr strain. 360,000 tested, 0.21% active. S. pombe RE007 Vpr strain, BacTiter-Glo ATP luminescence, 24 h. Potency, µM (titrated, usually from 92.2 µM), without a hit: at the highest dose activity change, negative = less growth, most hits filed as inhibitors; active = well fitted falling curve with a large enough effect; inconclusive = small, poorly fitted or top-dose-only effect; inactive = no such curve, though single readings can be large or run the other way; note: nearly all actives have a fitted effect of over 50% in size
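Fission yeast strain RE007, carrying one chromosomally integrated HIV-1 vpr copy, was seeded at OD 0.01 in PMG+AL medium with 23 nL pinned compound. After 24 h at 30 °C and 99% humidity, viability was read by BacTiter-Glo luminescence.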
AMA1 RON2 block – disrupts binding of P. falciparum AMA1 to RON2; 360,000 tested, 0.2% active; AID 720542; Potency, µM (top dose mostly 58.2 µM), for inactives: at the highest dose activity change, negative = inhibition, actives largely listed as inhibitors; AlphaScreen AMA1-biotinylated RON2 peptide binding;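 note: 0% = vehicle wells and -100% = peptide control; nearly all actives have a fitted effect of over 45% in size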
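AMA1 (3D7) with his tag at 25 nM final met compounds first, then biotinylated RON2 peptide at 25 nM; detection used donor plus acceptor beads, 10 µg/mL apiece, read by AlphaScreen after 30 min at room temperature.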
Vaccinia Venus – inhibitors of vaccinia virus (Venus reporter). Vaccinia virus Venus reporter expression, fluorescence. Potency, µM (series often up to 36.5 µM), for inactives: at the highest dose activity change, negative = inhibition, most hits filed as inhibitors. 330,000 tested, 0.46% active; calls by dose curve; tested in A549 cells; note: nearly all actives have a fitted effect of over 30% in size
Vaccinia mCherry – vaccinia inhibition (mCherry reporter). 310,000 tested, 0.63% active. Vaccinia virus mCherry reporter infection, fluorescence. Potency, µM (top dose mostly 36.5 µM), for the others: top-dose activity change, negative = inhibition, hits mostly inhibitors; calls by dose curve; tested in A549 cells; note: nearly all actives have a fitted effect of over 35% in size
TbPYK inhibitor – inhibitors of Trypanosoma brucei pyruvate kinase | 410,000 tested, 0.12% active | Q57TT1 | Potency, µM (top dose mostly 76.8 µM), for the others: at the highest dose activity, negative = inhibition, hits mostly inhibitors | AID 624173 | TbPYK enzyme, Kinase-Glo Plus ATP luminescence, 45 min; note: nearly all actives have a fitted effect of over 50% in size
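Enzyme and substrate buffer are dispensed first and compound is pin-transferred. ADP at 130 uM final then starts the reaction, which runs 45 min at room temperature. Detection reagent is added for 10 min before luminescence is imaged.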
LmPK inhibitor – blocks Leishmania mexicana pyruvate kinase activity; Q27686; Potency, µM (series often up to 57.5 µM), without a hit: at the top dose activity change, negative = inhibition, usual class: inhibitors; 290,000 tested, 0.37% active; purified LmPK, Kinase-Glo ATP luminescence, 1 h
Target sequence (Q27686 whole entry, looked up): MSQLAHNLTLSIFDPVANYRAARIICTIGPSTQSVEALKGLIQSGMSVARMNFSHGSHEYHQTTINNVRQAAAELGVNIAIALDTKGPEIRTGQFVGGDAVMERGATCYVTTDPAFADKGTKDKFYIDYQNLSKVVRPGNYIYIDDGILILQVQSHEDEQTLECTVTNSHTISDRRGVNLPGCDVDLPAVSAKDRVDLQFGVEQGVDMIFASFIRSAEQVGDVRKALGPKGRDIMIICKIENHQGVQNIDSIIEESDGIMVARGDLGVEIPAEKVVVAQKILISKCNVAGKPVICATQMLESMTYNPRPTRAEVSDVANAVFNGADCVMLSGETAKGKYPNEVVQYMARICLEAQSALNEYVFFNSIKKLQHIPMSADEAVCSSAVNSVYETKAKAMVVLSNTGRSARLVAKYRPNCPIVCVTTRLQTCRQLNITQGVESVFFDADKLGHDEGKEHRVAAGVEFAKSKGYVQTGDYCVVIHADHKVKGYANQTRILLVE
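Purified LmPK (0.1 nM) with 0.5 mM PEP and 0.1 mM ADP in imidazole buffer pH 7.2 with MgCl2/KCl, 1 h at room temperature. ATP formed was read by luciferase luminescence and normalized to no-enzyme and uninhibited controls.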
Starred values were filed as active, the others as inactive; [ ] = remark or other dose. Unless noted, calls come from the whole dose curve; as a rule, active = well fitted curve in the direction sought with a large enough effect; inconclusive = small, poorly fitted or top-dose-only effect, or another doubt; inactive = no such curve, though single readings can be large; an effect the other way counts as inactive or inconclusive. Unless noted, % is set by controls: 0 for no effect and ±100 for the full control effect; potency is the fitted concentration of half-maximal effect.

Screening CCN(CC)c1ccc(N=Cc2ccc([N+](=O)[O-])o2)cc1 returned RE007 growth inh inconclusive, AMA1 RON2 block inconclusive, Vaccinia Venus inconclusive, Vaccinia mCherry inconclusive, TbPYK inhibitor inconclusive and LmPK inhibitor -30%.
CCCCCc1cc(=O)oc2c(C(CCN3CCCC3)c3ccc(N(C)C)cc3)c(OC)cc(OC)c12 (centres undefined) was read as RE007 growth inh 8%, AMA1 RON2 block 8.9µM*, Vaccinia Venus inconclusive, Vaccinia mCherry inconclusive, TbPYK inhibitor -3% and LmPK inhibitor 5%.
For Nc1nc(-c2ccccc2)[nH]c(=O)c1N=O the results were RE007 growth inh -15%, AMA1 RON2 block 6%, Vaccinia Venus 13µM*, Vaccinia mCherry inconclusive, TbPYK inhibitor 0% and LmPK inhibitor 2%.
COc1cccc(-n2c(CCn3nc(C)c([N+](=O)[O-])c3C)n[nH]c2=S)c1 was read as RE007 growth inh 11%, AMA1 RON2 block 13%, Vaccinia Venus -5%, Vaccinia mCherry 0%, TbPYK inhibitor inconclusive and LmPK inhibitor -20%.
For C=C1[C@@H](O)[C@H](CC(C)C)N(Cc2ccccc2Br)S1(=O)=O the results were RE007 growth inh 4%, AMA1 RON2 block 8%, Vaccinia Venus 10µM*, Vaccinia mCherry inconclusive and TbPYK inhibitor 5%.
Screening CN(C(=O)c1cccc(NC(=O)Cc2ccc(NC(=O)C3CCCN(C(=O)CCc4ccccc4)C3)cc2)c1)C1CCCCC1 (centres undefined) returned RE007 growth inh 1%, AMA1 RON2 block -5%, Vaccinia Venus inconclusive, Vaccinia mCherry 13µM* and TbPYK inhibitor -5%.
CNC(=S)NN=C(C)c1ccc(OC)cc1O was read as RE007 growth inh 10%, AMA1 RON2 block -4%, Vaccinia Venus inconclusive, Vaccinia mCherry 5µM* and TbPYK inhibitor -6%.
Screening CCN(CC)c1ccc(NC(=S)Nc2ccc(F)cc2)cc1 returned RE007 growth inh -7%, AMA1 RON2 block 32µM*, Vaccinia Venus -6%, Vaccinia mCherry -13%, TbPYK inhibitor -6% and LmPK inhibitor -9%.
Screening Cc1cc2c(c(-c3ccc(Cl)cc3)c1)OC(CNC(=O)Cc1c(C)noc1C)C2 (centres undefined) returned Vaccinia Venus -10% and Vaccinia mCherry -15%.
C#CCOCCOCCOCCNc1nc(N2CCN(C(=O)CCCCCCCCCCNC(=O)[C@H](CCCCN)n3cc(CCO)nn3)CC2)nc(N2CCN(C(=O)CCCCCCCCCCNC(=O)[C@H](CCCCN)n3cc(C[C@@H](C)CC)nn3)CC2)n1 was read as RE007 growth inh 8%, AMA1 RON2 block inconclusive, Vaccinia Venus 10µM*, Vaccinia mCherry -27% and TbPYK inhibitor -5%.
For O=[N+]([O-])c1cccc(/C=N/n2c(-c3cccnc3)n[nH]c2=S)c1 the results were RE007 growth inh 9%, AMA1 RON2 block 50%, Vaccinia Venus -8%, Vaccinia mCherry -13%, TbPYK inhibitor 2.2µM* and LmPK inhibitor 11%.
`O=[N+]([O-])c1ccc(O)c2ncccc12` gave RE007 growth inh -10%, AMA1 RON2 block -57%, Vaccinia Venus inconclusive, Vaccinia mCherry 10µM*, TbPYK inhibitor 3% and LmPK inhibitor -1%.
For Cc1cccn2cc(-c3ccccc3)nc12 the results were RE007 growth inh -25%, AMA1 RON2 block -14%, Vaccinia Venus -10%, Vaccinia mCherry -13%, TbPYK inhibitor -15% and LmPK inhibitor inconclusive.
Screening Cc1cc(C)n(CCC(=O)N/N=C/c2ccc(O)cc2O)n1 returned RE007 growth inh -5%, AMA1 RON2 block 77%, Vaccinia Venus inconclusive, Vaccinia mCherry 20µM*, TbPYK inhibitor -3% and LmPK inhibitor -3%.
O=C(COC(=O)c1ccc([N+](=O)[O-])o1)Nc1cccc(S(=O)(=O)N2CCCCC2)c1 was read as RE007 growth inh 6%, AMA1 RON2 block -4%, Vaccinia Venus -8%, Vaccinia mCherry inactive, TbPYK inhibitor 4% and LmPK inhibitor 4%.
`CCCc1nc2cccnc2n1C1CCN(C(=O)Cn2nccc2C)CC1` gave Vaccinia Venus -9% and Vaccinia mCherry -10%.
For c1ccc(CNc2ncnc3ccccc23)cc1 the results were RE007 growth inh -5%, AMA1 RON2 block 25%, Vaccinia Venus inconclusive, Vaccinia mCherry -8%, TbPYK inhibitor 2% and LmPK inhibitor 3%.
CC(=O)O[C@]1(C(=O)CO)[C@@H](C)C[C@H]2[C@@H]3CCC4=CC(=O)C=C[C@]4(C)[C@@]3(F)[C@@H](O)C[C@]21C was read as TbPYK inhibitor 4%.
`Cn1c(SCC(=O)NC2CCCCC2)nnc1-c1ccncc1` gave RE007 growth inh 11%, AMA1 RON2 block 18%, Vaccinia Venus 0%, Vaccinia mCherry inactive, TbPYK inhibitor 2% and LmPK inhibitor 4%.
Cc1ccc2[nH]c(C(=O)N/N=C/c3ccccc3O)c(C)c2c1 was read as RE007 growth inh -3%, AMA1 RON2 block 43%, Vaccinia Venus inconclusive, Vaccinia mCherry 3.5µM*, TbPYK inhibitor -1% and LmPK inhibitor -1%.
Cc1ccc(-c2nnc(N(C)C(=O)c3cccnc3)s2)cn1 was read as RE007 growth inh -11%, AMA1 RON2 block -3%, Vaccinia Venus 5%, Vaccinia mCherry -6%, TbPYK inhibitor -6% and LmPK inhibitor -4%.
For CC(O)(COc1ccccc1)c1ccc2c(c1)CN(Cc1cccc3ncccc13)CCO2 (centres undefined) the results were Vaccinia Venus -4% and Vaccinia mCherry -19%.
Screening O=C1C(=Cc2cccs2)C(=O)c2ccccc21 returned AMA1 RON2 block -16%, Vaccinia Venus -10%, Vaccinia mCherry inactive, TbPYK inhibitor -19% and LmPK inhibitor 14µM*.
`CCN(CC)c1ccc(N=Cc2ccccc2[N+](=O)[O-])cc1` gave RE007 growth inh inconclusive, AMA1 RON2 block 18µM*, Vaccinia Venus inconclusive, Vaccinia mCherry inconclusive, TbPYK inhibitor -23% and LmPK inhibitor -10%.
CCc1cc(-c2n[nH]c(=S)n2CC)cs1 was read as RE007 growth inh 42%, AMA1 RON2 block 75%, Vaccinia Venus -9%, Vaccinia mCherry -13%, TbPYK inhibitor 10µM* and LmPK inhibitor -22%.
`Cc1ccc(C23CC4CC(CC(NC(=O)N5CCN(C)CC5)(C4)C2)C3)cc1` gave RE007 growth inh 13µM*, AMA1 RON2 block 7%, Vaccinia Venus inconclusive, TbPYK inhibitor -2% and LmPK inhibitor 2%.
